Data from PubChem BioAssay (NCATS).
Results filed as inconclusive are left out. Calls of active or inactive are those of the source. The call rests on the fitted dose curve; in most records, active means well fitted inhibition curve with a large enough effect; inconclusive means small, poorly fitted or top-dose-only effect; inactive means flat fitted curve, though single readings scatter.

assay: Primary qHTS for inhibitors of nuclear receptor binding SET domain protein 2 (NSD2) in an isogenic RCH-ACV NSD2 p.E1099K mutant (9B) (AID 1645876); details: RCH-ACV (leukaemia line) NSD2 E1099K (9B) viability, CellTiter-Glo, 72 h; series mostly up to 44.9 µM; activity change, negative = viability loss: at the top concentration; further: nearly all actives have a fitted effect of over 70% in size
On the % scale 0 is the no-effect control and ±100 the full control effect.

Compound	activity change, negative = viability loss	outcome
CC(=O)OC(C)C(C)(O)C(=O)O[C@@H]1CC[C@]2(C)CC(=O)C(=C(C)C)C[C@H]2[C@]1(C)OC(C)=O (stereo partly drawn)	-12.5% [at 17.3 µM] (inactive)	–
CC(=O)OC1CC2(C)C(CCC(C)C23Cc2c(O)cc4c(c2O3)CNC4=O)C(C)(C)C1O (stereo not drawn)	-12.5% [at 17.3 µM] (inactive)	–
C=CCc1cc(OC)c(OC(C)C(O)c2ccc(O)c(OC)c2)c(OC)c1 (stereo not drawn)	-4.38% (inactive)	–
OC[C@H]1O[C@@H](O[C@H]2[C@H](O)[C@@H](CO)O[C@@H](OCc3ccccc3)[C@@H]2O[C@@H]2OC[C@](O)(CO)[C@H]2O)[C@H](O)[C@@H](O)[C@@H]1O	–	inactive [at 17.3 µM]
CC1CCC23COC(=O)C2=CC(O)CC3C1(C)CCc1ccoc1 (stereo not drawn)	-4.44% (inactive)	–
CC(C/C=C/C(C)(C)O)C1CCC(C)(O)C(O)C1 (stereo not drawn)	3.5% (inactive)	–
COc1ccc(-n2[nH]c3c(cnc4ccccc43)c2=O)cc1	-0.158% (inactive)	–
C[C@H]1[C@H](C)CC[C@]2(C(=O)O)CC[C@]3(C)C(=CCC4[C@@]5(C)C[C@@H](O)[C@H](O)C(C)(C)C5CC[C@]43C)[C@H]12 (stereo partly drawn)	-7.06% [at 17.3 µM] (inactive)	–
C/C(CO)=C1/CCC23COC(C2)C(O)(C(=O)O)CCC13 (stereo not drawn)	-15.1% (inactive)	–
CC1=CC(=O)C2C(C)(C)CCC[C@]2(C)[C@H]1CC[C@H](C)CC(=O)O (stereo partly drawn)	3.36% (inactive)	–
COc1ccc2c(c1)N1C(=O)C[C@@]34C=CC[N@+]5([O-])CC[C@H]2[C@H](CC3)[C@@]145	–	inactive
CC(C)=CCc1cc(O[C@@H]2O[C@H](CO[C@@H]3OC[C@](O)(CO)[C@H]3O)[C@@H](O)[C@H](O)[C@H]2O)ccc1O	3.3% [at 17.3 µM] (inactive)	–
COC(=O)C(CC1(O)c2ccccc2N2C(=O)C(CC(C)C)NC21)n1cnc2ccccc2c1=O (stereo not drawn)	-7.87% [at 17.3 µM] (inactive)	–
